# From PubChem BioAssay
# A number with no mark means an inactive call. Calls of active or inactive are those of the source.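 Rule for the calls, unless noted: active = mean inhibition above 46.68%, the untreated control wells mean plus 3 SD; inactive = the rest.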
# Tests used:
# [1] = target: Nuclear receptor coactivator 1 (Homo sapiens) (UniProt Q15788); assay: NCOA1 GAL4-fusion reporter inhibition – cell-based, luminescence, quadruplicate, confirmation (AID 588820); conditions: HEK293 GAL4-SRC1 luciferase reporter, at 3.6 µM, hits give high values;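 note: 0% = DMSO wells and 100% = gossypol 36 µM treated wells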
# [2] = repression of VP16-driven luciferase reporter – cell-based, luminescence, high throughput, counter-screen for SRC1 inhibitor project (AID 588824; in the data active = inhibition above about 25%); conditions: cell-based VP16 transactivation luciferase luminescence; at 3.6 µM; hits give high values
# Chain of Nuclear receptor coactivator 1 (Homo sapiens) (Q15788 whole entry, looked up, the tested form may be a part): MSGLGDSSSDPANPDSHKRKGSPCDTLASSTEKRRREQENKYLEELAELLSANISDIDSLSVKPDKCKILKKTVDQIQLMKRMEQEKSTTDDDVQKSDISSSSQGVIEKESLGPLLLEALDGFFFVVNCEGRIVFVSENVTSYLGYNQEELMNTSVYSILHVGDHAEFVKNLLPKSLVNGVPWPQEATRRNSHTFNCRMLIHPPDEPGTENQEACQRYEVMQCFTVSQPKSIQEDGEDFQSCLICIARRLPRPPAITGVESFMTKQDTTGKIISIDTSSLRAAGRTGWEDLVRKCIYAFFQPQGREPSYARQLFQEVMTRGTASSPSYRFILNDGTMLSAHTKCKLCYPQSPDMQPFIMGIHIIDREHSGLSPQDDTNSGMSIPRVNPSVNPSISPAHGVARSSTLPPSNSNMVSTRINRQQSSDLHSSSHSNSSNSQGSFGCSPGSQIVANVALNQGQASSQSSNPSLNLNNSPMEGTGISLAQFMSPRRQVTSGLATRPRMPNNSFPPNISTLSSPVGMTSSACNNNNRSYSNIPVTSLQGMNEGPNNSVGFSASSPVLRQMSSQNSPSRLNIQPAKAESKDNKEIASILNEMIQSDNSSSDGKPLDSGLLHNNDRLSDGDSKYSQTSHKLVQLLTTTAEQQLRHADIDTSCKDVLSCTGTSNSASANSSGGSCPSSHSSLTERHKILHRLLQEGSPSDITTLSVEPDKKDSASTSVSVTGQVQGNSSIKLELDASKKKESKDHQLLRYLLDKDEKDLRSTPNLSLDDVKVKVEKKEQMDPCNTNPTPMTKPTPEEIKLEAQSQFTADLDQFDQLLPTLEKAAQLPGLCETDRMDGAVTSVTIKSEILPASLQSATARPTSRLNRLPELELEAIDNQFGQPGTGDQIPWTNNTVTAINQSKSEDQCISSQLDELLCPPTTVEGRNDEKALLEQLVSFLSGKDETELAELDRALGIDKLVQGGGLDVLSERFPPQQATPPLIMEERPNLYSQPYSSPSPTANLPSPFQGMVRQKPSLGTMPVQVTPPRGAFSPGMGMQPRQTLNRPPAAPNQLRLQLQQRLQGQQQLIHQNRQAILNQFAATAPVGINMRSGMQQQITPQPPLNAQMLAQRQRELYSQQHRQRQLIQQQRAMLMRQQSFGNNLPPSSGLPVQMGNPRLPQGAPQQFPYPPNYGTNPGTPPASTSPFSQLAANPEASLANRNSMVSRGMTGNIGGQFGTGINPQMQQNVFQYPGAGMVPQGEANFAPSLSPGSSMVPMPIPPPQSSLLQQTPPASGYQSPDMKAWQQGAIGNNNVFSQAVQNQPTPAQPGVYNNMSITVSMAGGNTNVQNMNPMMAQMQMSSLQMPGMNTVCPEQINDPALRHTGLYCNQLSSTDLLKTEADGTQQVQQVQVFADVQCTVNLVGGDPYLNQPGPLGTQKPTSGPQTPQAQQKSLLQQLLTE
Structure (SMILES),inhibition [1] [%],inhibition [2]
O=C(O)CC1S/C(=N\N=C2CCCCCC2)N(c2ccccc2)C1=O (centres undefined),-22.2,-9.41%
COc1ccc(CN2CCN(C(=O)c3ccc(S(=O)(=O)N4CCCCCC4)cc3)CC2)cc1,-2.25,25.6% (active)
O=C(O)CN1C(=O)/C(=C\c2ccccc2OCc2ccc(Cl)cc2Cl)SC1=S,32,-7.27%
CCOC(=O)C1(Cc2cccc(Cl)c2)CCCN(C(=O)c2ccoc2C)C1 (centres undefined),-4.52,-3.85%
O=C(Nc1cccc(F)c1)/C(=C\c1ccco1)NC(=O)c1ccco1,-13.4,-7.03%
CC(O)(c1ccccc1)c1nc(-c2cccc(C#N)c2)cs1 (centres undefined),-22.4,-4.39%
CCCCCCn1c(NCC)nc2c1c(=O)n(C)c(=O)n2C,-1.77,35.5% (active)
NS(=O)(=O)c1ccc(CCNC(=O)c2ccc(C#CC3(O)CCCCC3)cc2)cc1,-44,-3.61%
COc1ccc2c(C#N)c3ccccn3c2c1,37.4,7.81%
Cc1sc2ncnc(N3CCC(C(=O)N(C)CC(=O)Nc4ccccc4Br)CC3)c2c1C,5.26,13.3%
c1ccc(-c2cc(N3CCCCC3)nc(-c3ccccc3)n2)cc1,-21.1,-2.43%
N#Cc1c(N)nc2c(c1-c1ccc(F)cc1)CCC2,-6.03,-10.2%
